Screening results from PubChem BioAssay.
GPR151 activ = activates the human receptor GPR151; Q8TDV0; PathHunter beta-arrestin GPR151 cells, luminescence; activation, % at 11.2 µM; 1% of 650,000 active; AID 1508602; in the data active = activation above about 4.9%
TEAD-YAP block = TEAD-YAP interaction inhibition; HEK-TIYL cells, TEAD-Gal4/YAP UAS-luciferase luminescence; inhibition, % at 9.12 µM; 1.4% of 640,000 active; AID 1259422; in the data active = inhibition above about 32%
FBW7 activator = human FBW7 E3 ligase activation, primary screen. Q969H0. AlphaScreen FBW7–phospho-cyclin E peptide binding, activator screen. normalized activity (activation), % at 26.1 µM. 0.13% of 650,000 active. AID 1259310; in the data active = normalized activity above about 1.9%;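 note: purified mutant Fbw7 with reduced substrate affinity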
Target sequence (Q969H0 whole entry, looked up): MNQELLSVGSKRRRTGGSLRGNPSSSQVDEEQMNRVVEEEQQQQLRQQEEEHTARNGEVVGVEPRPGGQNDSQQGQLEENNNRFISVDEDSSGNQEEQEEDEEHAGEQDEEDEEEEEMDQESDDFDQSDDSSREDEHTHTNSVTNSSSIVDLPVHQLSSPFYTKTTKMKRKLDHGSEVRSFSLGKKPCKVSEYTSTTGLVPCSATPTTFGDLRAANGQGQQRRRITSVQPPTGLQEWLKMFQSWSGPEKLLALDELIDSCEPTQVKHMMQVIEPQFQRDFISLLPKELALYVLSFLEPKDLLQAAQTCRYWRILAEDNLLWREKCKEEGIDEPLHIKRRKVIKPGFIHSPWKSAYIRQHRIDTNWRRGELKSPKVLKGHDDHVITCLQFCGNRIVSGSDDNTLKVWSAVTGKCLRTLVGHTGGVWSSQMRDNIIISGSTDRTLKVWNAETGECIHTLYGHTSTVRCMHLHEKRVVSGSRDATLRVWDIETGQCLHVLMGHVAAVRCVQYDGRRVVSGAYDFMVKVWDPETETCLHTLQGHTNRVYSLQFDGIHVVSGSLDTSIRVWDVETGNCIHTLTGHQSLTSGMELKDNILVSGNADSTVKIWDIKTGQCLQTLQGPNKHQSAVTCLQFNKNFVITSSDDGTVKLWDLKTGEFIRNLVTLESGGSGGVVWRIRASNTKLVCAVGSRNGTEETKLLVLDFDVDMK
MITF inh = blocks human microphthalmia-associated transcription factor; inhibition, % at 2.6 µM; 0.91% of 650,000 active; O75030; AID 1259374; AlphaScreen MITF homodimerization, bead proximity signal; in the data active = inhibition above about 50%
Each line names hits and unclear results; the compound was inactive in the other large screens. A selection: hits, their analogues and other compounds. The true share with any hit is near 3.4%.

C[C@@H](O)C(=O)N1CCCC(C(=O)Nc2ccc3[nH]ncc3c2)C1 (some centres not stated)	none
O=C(O)CCC(=O)N(CCc1ccccc1)C1CC(=O)N(c2ccccc2)C1=O (configuration not stated)	none
O=C(Nc1ccc(-c2nc3ccccc3o2)cc1)C1CCN(CCCn2cccn2)CC1	TEAD-YAP block 78
CCOc1cccc(C(=O)Nc2ccc3ccccc3c2)c1	TEAD-YAP block 58.1
Cc1cc(=O)n2nc(N3CCCC(C(=O)Nc4cccc(Cl)c4C)C3)sc2n1 (configuration not stated)	none
CSc1nnc(NC(=O)c2c(Cl)cccc2Cl)s1	none
O=c1/c(=C\c2ccccc2)sc2nc3ccccc3n12	none
COc1cccc(C(=O)/C=C\Nc2ccc(C)cc2)c1	TEAD-YAP block 59.5
O=C(N/N=C/c1cccc2ccccc12)c1ccncc1	none
O=C(O)c1cc(N=Cc2nc(-c3ccc(Cl)cc3)oc2O)ccc1O	none
COc1ccc(N2C(=O)CSC2c2cccc([N+](=O)[O-])c2)c(OC)c1 (configuration not stated)	TEAD-YAP block 46
Nc1cccc(-c2nc(NCc3nc4ccccc4[nH]3)c3ncn(-c4ccccc4)c3n2)c1	TEAD-YAP block 35
COc1ccc(C(=O)/C=C/Nc2cccc(O)c2)cc1	TEAD-YAP block 87.0
CC(C)Oc1ccc2ccccc2c1/C=C/[N+](=O)[O-]	TEAD-YAP block 35.6
Cc1nn(-c2ccc(F)cc2)c2ncc(C(=O)NCCCn3ccnc3)c(Cl)c12	TEAD-YAP block 65
CN1CCN(c2ccnc3c(-c4ccc(O)cc4)cnn23)CC1	TEAD-YAP block 43, MITF inh 78
N/C(=N\OC(=O)c1ccc(I)cc1)c1ccccn1	TEAD-YAP block 81
CC(C)OC(=O)c1sc2nc(-c3ccccc3)ccc2c1N	TEAD-YAP block 84
COc1cc(CNCC(C)C)cc(Cl)c1OC	none
COc1ccc(CCNc2cc(C)nc(Nc3ccc(N4CCOCC4)cc3)n2)cc1	TEAD-YAP block 60
O=C1C(N2CCCCC2)=C(N2CCCCC2)C(=O)c2ccccc21	none
CC1(C2CCN(Cc3c(F)cccc3Cl)CC2)NC(=O)NC1=O (configuration not stated)	none
COc1ccc(S(=O)(=O)N(CC(=O)N2CCOCC2)C2CCCCC2)cc1Cl	none
O=C(CCS(=O)(=O)CCN1CCCCCC1)NCNC(=O)CCS(=O)(=O)CCN1CCCCCC1	none
COc1cc(C(=O)Nc2cccc(-c3nc4ncccc4o3)c2)ccc1OCc1ccc(Cl)cc1	none
Cc1ccc(-c2csc3nc[nH]c(=O)c23)cc1	none
Cc1ccc(NC(=O)c2cnc(SCC(=O)N3CCCC3)n(C)c2=O)cc1	none
C=CCn1c(SCC(=O)Nc2ccc(S(N)(=O)=O)cc2)nnc1-c1cccnc1	none
CCN1CCN(c2ncc(-c3ccccc3)cc2C=O)CC1	TEAD-YAP block 36
COc1cc(C2CC(c3ccc(Cl)cc3)Nc3ncnn32)cc(OC)c1OC (configuration not stated)	TEAD-YAP block 54.3
C=C(C)[C@@H]1CC=C(CN2CCc3nnc(CNC(=O)c4ccc(COC)o4)n3CC2)CC1	none
c1ccc(Nc2nc(Nc3cccnc3)nc3c2ncn3-c2ccccc2)cc1	TEAD-YAP block 34
CCOC(=O)c1ccc(N=C2SC(C(=O)Nc3ccc(C)c(Cl)c3)CC(=O)N2C)cc1 (configuration not stated)	none
CCOC(=O)c1[nH]c(C)c(C(=O)Nc2ccc(OC)cc2OC)c1C	TEAD-YAP block 44
CC1Cc2cc(-c3cc(CC(=O)NCc4cccnc4)no3)ccc2O1 (configuration not stated)	TEAD-YAP block 34
c1ccc2[nH]c(CNc3nc(Nc4ccncc4)nc4c3ncn4C3CCCCC3)nc2c1	TEAD-YAP block 63.5
Cc1ccc(-c2nc3cc(NC(=O)c4cccnc4)ccc3o2)cc1Cl	none
CC(=O)c1cccc(NC(=O)COc2cc(C)c(Cl)c(C)c2)c1	none
O=C(Nc1ccc(N2CCCCC2)cc1)c1cc([N+](=O)[O-])ccc1N1CCOCC1	none
CC(=O)Nc1ccc(-c2cn3c4c(sc3n2)CCCC4)cc1	none
CN(CCc1ccccc1)C1CCCN(Cc2cccnc2)C1 (configuration not stated)	none
COc1ccc(CCNC(=O)NC2CC(=O)N(c3cccc(F)c3)C2)cc1 (configuration not stated)	none
COc1cc(C(=O)Nc2ccc3nn(-c4cccc5ccccc45)nc3c2)cc(OC)c1OC	none
c1ccc(-c2cc(N3CCC4(CC3)OCCO4)nc(-c3ccccn3)n2)cc1	TEAD-YAP block 42.8
COc1cc(C(=O)N2CCN(Cc3ccc(C(F)(F)F)cc3)CC2)cc(OC)c1OC	none
Cc1ccc(-n2nnnc2Sc2ccc([N+](=O)[O-])cc2C#N)cc1	TEAD-YAP block 45
CCC(C)C(NC(=O)COC)c1nc2cccnc2n1C(C)C (configuration not stated)	none
O=C(Nc1ccc2c(c1)CN(C(=O)C#Cc1ccccc1)CC2)C1CCCO1 (configuration not stated)	TEAD-YAP block 60.6
Cc1cc(C)c(NC(=O)c2ccc(Cl)cc2)c([N+](=O)[O-])c1	TEAD-YAP block 42
O=S(=O)(c1cccc2cnccc12)N1CCCN(S(=O)(=O)c2cccc3cnccc23)CC1	none
COC(=O)c1cc(Br)ccc1-c1ccc(/C=N/n2cnnc2)o1	none
Cc1cccc(NC(=O)c2cc([N+](=O)[O-])cc([N+](=O)[O-])c2)n1	none
O=C(CSc1ccc2nnc(-c3ccc(Cl)cc3)n2n1)NC1CCCCC1	none
CC(=O)Nc1ccc(NC(=O)Cc2cn(-c3ccc(NCc4cccnc4)nn3)c3ccccc23)cc1	none
Cc1nc2ncccn2c1-c1csc(Nc2ccc(N(C)C)cc2)n1	TEAD-YAP block 51.5
COc1cc(NC(=O)c2cccc(N3CCN(c4ccccn4)CC3)n2)cc(OC)c1OC	TEAD-YAP block 42
C/C(=N\NC(N)=O)c1ccc(O)c(O)c1O	MITF inh 86
O=C(O)c1ccc(N=Cc2sc3ccccc3c2O)cc1	TEAD-YAP block 52.2
C[C@@H](c1ccccc1)n1c(=O)[nH]c2ncc(-c3ccc(C(=O)N4CCOCC4)cc3)nc21	FBW7 activator 2.0
CCOC(=O)C1CCN(c2cc(NCC(=O)O)c3c4c(onc24)-c2ccccc2C3=O)CC1	MITF inh 70
CC(C)N(CCNc1nc(-c2ccc(N3CCN(C)CC3)cc2)nc2c1ncn2C(C)C)C(C)C	TEAD-YAP block 39
OCCNc1nc(N2CCN(c3ccccn3)CC2)nc2c1ncn2-c1ccsc1	TEAD-YAP block 51
CCc1ccc(C2C(C#N)=C(N)Oc3n[nH]c(-c4ccc(OC)cc4)c32)cc1 (configuration not stated)	none
CC1C/C(=C/c2ccncc2)C(=O)/C(=C/c2ccncc2)C1 (configuration not stated)	TEAD-YAP block 94
CCCN1CCN(c2cc(NCCO)c3c4c(onc24)-c2ccccc2C3=O)CC1	none
COc1ccc(C(=O)n2c(=S)nc3ccccn32)cc1	TEAD-YAP block 74.5
Cc1[nH]nc2c1C(c1cc(Br)c(C)s1)C(C#N)=C(N)O2 (configuration not stated)	TEAD-YAP block 33
CCOc1ccccc1NS(=O)(=O)c1ccc(OC)cc1	TEAD-YAP block 47
O=C(O)/C=C\C(=O)NCc1ccc(CNC(=O)/C=C\C(=O)O)cc1	none
Cc1ncn(-c2ccc(Nc3nccc(Nc4cccc(N5CCOCC5)c4)n3)cc2)n1	TEAD-YAP block 63
